Six compounds from PubChem BioAssay (NCATS) can be followed below.

Assay [1] concerns the target Androgen receptor (Homo sapiens) (UniProt P10275). Description: qHTS assay for small molecule agonists of androgen receptor signaling (AID 588515; active = well fitted curve in the direction sought with a large enough effect in the signal ratio, with a control signal flat; the % refers to the signal ratio; note: % is set by controls: 0 for no effect and ±100 for the full control effect). The settings on record: AR-UAS-bla HEK293, beta-lactamase ratio, agonist 16 h; stronger effect = higher value. In a few lines:
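Stimulation of an AR-responsive β-lactamase reporter in GripTite HEK293 cells was measured after 16 h compound exposure at 37 °C, via CCF4 fluorescence after 2 h RT. EC50 from Hill fits, normalized to R1881 at 30 nM.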
For orientation: Quantitative high-throughput screening tests each substance at several concentrations.

Assay [2] has the same target. The assay can be described thus: qHTS assay for small molecule antagonists of androgen receptor signaling (AID 588516; active = well fitted curve in the direction sought with a large enough effect in the signal ratio, with a control signal flat, not every such curve was filed as active; the % refers to the signal ratio; note: % is set by controls: 0 for no effect and ±100 for the full control effect). Particulars: AR-UAS-bla HEK293, beta-lactamase ratio, antagonist mode, 16 h; series mostly up to 76.8 µM. Summed up: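 HEK293 AR-UAS-bla cells, 10% dialyzed FBS medium; cpd titration + R1881 10 nM final, 16 h 37 C; CCF4 2 h RT; FRET ratio; IC50/efficacy via Hill fit.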

Assay [3] addresses Bile acid receptor (Homo sapiens) (UniProt Q96RI1). Description: qHTS assay for small molecule antagonists of farnesoid X receptor signaling (AID 588526; calls by dose curve; note: % is set by controls: 0 for no effect and ±100 for the full control effect). The settings on record: HEK293T FXR-UAS-bla, beta-lactamase ratio, antagonist mode; series mostly up to 76.7 µM. In a few lines:
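Beta-lactamase reporter antagonist mode: HEK293T FXR-UAS-bla cells, titrated compound, CDCA stimulation, 16 h 37 C, CCF4 dye 2 h RT. Data normalized to CDCA 50 uM and DMSO; Hill-fit IC50.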

Assay [4] has as its target Glucocorticoid receptor (Homo sapiens) (UniProt P04150). Description: qHTS assay for small molecule antagonists of glucocorticoid receptor signaling (AID 588533; active = well fitted inhibition curve with a large enough effect in the signal ratio, with a control signal flat, not every such curve was filed as active; the % refers to the signal ratio;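 note: cells stimulated with 2 nM dexamethasone as agonist; % is set by controls: 0 for no effect and ±100 for the full control effect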). The settings on record: HeLa MMTV-bla, GRE beta-lactamase ratio, antagonist mode, 18 h; series mostly up to 76.8 µM. Summed up:
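Antagonist-mode qHTS: compound titrations added to GRE-bla HeLa cells, then dexamethasone 2 nM final; 18 h, 37 C. CCF4 FRET fluorescence normalized to dexamethasone and DMSO; IC50 from Hill fit.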

Assay [5] can be described thus: qHTS assay for small molecule antagonists of peroxisome proliferator-activated receptor delta signaling (AID 588535; active = well fitted inhibition curve with a large enough effect in the signal ratio, with a control signal flat, not every such curve was filed as active; the % refers to the signal ratio;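 for max response: cells co-treated with a PPAR-delta agonist as stimulator during compound exposure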). Particulars: HEK293T PPARd-UAS-bla, beta-lactamase FRET ratio, 18 h; 460 nm channel. In a few lines:
(§1)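 Antagonist-mode qHTS using GeneBLAzer PPAR-delta-UAS-bla HEK293T cells; compound exposure 18 hrs at 37 C over a titration. Ratiometric CCF4 fluorescence at 460/530 nm; concentration-response points fitted to the Hill equation.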

Assay [6] concerns the target Peroxisome proliferator-activated receptor delta (Homo sapiens) (UniProt Q03181). The description is as above. Particulars: HEK293T PPARd-UAS-bla, beta-lactamase FRET ratio, 18 h; series mostly up to 76.7 µM. Summed up: as §1
The target in assay [7] is Peroxisome proliferator-activated receptor gamma (Homo sapiens) (UniProt P37231). Description: qHTS assay for small molecule agonists of peroxisome proliferator-activated receptor gamma signaling (AID 588536; active = well fitted curve in the direction sought with a large enough effect in the signal ratio, with a control signal flat, not every such curve was filed as active; the % refers to the signal ratio;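 note: 0% = DMSO basal wells and 100% = rosiglitazone at 2 µM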). Particulars: HEK293 PPARg-UAS-bla, beta-lactamase ratio, 16 h, percent of rosiglitazone response, DMSO as zero; series mostly up to 76.7 µM. Summed up: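 This is an agonist-mode beta-lactamase reporter assay in HEK293 PPAR-gamma-UAS-bla cells with 1% charcoal/dextran FBS. Compound titrations ran 16 h at 37 C before CCF4 detection. EC50 and efficacy are Hill fits scaled to 2 uM rosiglitazone (100%) and DMSO basal.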
Sequence of Peroxisome proliferator-activated receptor gamma (Homo sapiens) (P37231 whole entry, looked up): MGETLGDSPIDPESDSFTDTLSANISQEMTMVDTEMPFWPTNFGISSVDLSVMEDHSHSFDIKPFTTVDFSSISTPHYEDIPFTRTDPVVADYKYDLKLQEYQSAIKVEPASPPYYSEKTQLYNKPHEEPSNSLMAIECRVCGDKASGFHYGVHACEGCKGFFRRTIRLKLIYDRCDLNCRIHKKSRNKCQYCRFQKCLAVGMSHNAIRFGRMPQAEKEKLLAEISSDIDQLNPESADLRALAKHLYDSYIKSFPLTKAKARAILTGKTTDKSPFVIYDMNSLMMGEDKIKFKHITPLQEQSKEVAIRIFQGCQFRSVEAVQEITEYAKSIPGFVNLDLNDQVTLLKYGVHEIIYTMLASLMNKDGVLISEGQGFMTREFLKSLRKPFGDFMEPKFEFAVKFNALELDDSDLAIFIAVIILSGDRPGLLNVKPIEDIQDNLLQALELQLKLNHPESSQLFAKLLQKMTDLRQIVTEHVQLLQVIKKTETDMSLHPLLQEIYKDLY

Assay [8] addresses Vitamin D3 receptor (Homo sapiens) (UniProt P11473). Description: qHTS assay for small molecule antagonists of vitamin D receptor signaling (AID 588541; calls by dose curve). The settings on record: HEK293T VDR-UAS-bla, beta-lactamase ratio, antagonist mode; series mostly up to 76.7 µM. Summed up:
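Antagonist-mode beta-lactamase reporter assay: HEK293T VDR-UAS-bla cells were exposed to titrated compound alongside 1-alpha,25-dihydroxyvitamin D3 at 3 nM final for 16 h. Values were normalized to the 50 nM agonist control and DMSO basal, with IC50 and efficacy from Hill equation fits.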

The nature of assay [9]: qHTS assay for small molecule agonists of retinoid X receptor alpha signaling (AID 588544; calls by dose curve;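 for activation: 0% = DMSO basal wells and 100% = reference agonist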). Particulars: HEK293T RXRa-UAS-bla, beta-lactamase reporter, 18 h; 530 nm emission.
Assay [10] concerns the target Retinoic acid receptor RXR-alpha (Homo sapiens) (UniProt P19793). Described as above. Particulars: HEK293T RXRa-UAS-bla, beta-lactamase reporter, 18 h; series mostly up to 76.7 µM.
The target of assay [11] is Thyroid hormone receptor beta (Homo sapiens) (UniProt P10828). Description: qHTS assay for small molecule agonists of thyroid hormone receptor beta signaling (AID 588545; calls by dose curve;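 note: 0% = DMSO only and 100% = 10 nM T3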). The settings on record: TR-UAS-bla GripTite HEK 293, beta-lactamase ratio, agonist mode, 18 h, percent of T3 response, DMSO as zero; series mostly up to 76.7 µM. In a few lines: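 TR-UAS-bla GripTite HEK 293 cells (2500/well, medium with 2% charcoal/dextran FBS) were treated in agonist mode for 18 h at 37 C, titrated. Beta-lactamase was read by CCF4 ratio after 2 h; normalized to 10 nM T3 (100%) and DMSO, Hill-fitted for EC50 and efficacy.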
Sequence of Thyroid hormone receptor beta (Homo sapiens) (P10828 whole entry, looked up): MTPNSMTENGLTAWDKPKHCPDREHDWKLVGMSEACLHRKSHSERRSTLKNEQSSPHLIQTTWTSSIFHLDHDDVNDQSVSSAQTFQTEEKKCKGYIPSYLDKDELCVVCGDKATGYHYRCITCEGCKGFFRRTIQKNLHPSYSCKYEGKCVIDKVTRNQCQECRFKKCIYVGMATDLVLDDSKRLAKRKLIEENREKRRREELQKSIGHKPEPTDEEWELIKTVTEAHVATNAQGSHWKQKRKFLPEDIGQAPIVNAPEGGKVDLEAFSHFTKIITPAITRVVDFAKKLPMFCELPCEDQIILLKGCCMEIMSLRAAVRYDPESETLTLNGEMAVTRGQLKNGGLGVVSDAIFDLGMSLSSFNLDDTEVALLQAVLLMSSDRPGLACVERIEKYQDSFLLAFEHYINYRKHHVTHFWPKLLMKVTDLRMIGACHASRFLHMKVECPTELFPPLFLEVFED

Assay [12] in a line: qHTS assay for small molecule antagonists of retinoid X receptor alpha signaling (AID 588546; active = well fitted inhibition curve with a large enough effect in the signal ratio, with a control signal flat, not every such curve was filed as active; the % refers to the signal ratio). Particulars: HEK293T RXRa-UAS-bla, beta-lactamase ratio, antagonist mode; measured here: W530 green channel, cytotoxicity proxy. In a few lines:
(§2)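 Beta-lactamase reporter inhibition, read as CCF4 fluorescence ratio (ex 405, em 460/530 nm) after 2 h at RT. HEK293T UAS-bla cells, 2500/well, were stimulated with 9-cis-RA at 500 or 100 nM final alongside test compound for 18 h at 37 C.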

For assay [13], the target named is Retinoic acid receptor RXR-alpha (Homo sapiens) (UniProt P19793). Described as above. Particulars: HEK293T RXRa-UAS-bla, beta-lactamase ratio, antagonist mode. In a few lines:
as §2

Assay [14] concerns the target Thyroid hormone receptor beta (Homo sapiens) (UniProt P10828). The assay can be described thus: qHTS assay for small molecule antagonists of thyroid hormone receptor beta signaling (AID 588547; active = well fitted inhibition curve with a large enough effect in the signal ratio, with a control signal flat, not every such curve was filed as active; the % refers to the signal ratio). Particulars: TR-UAS-bla HEK293, beta-lactamase ratio, antagonist mode, 18 h. Summed up:
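Inhibition of T3-driven (0.4nM final) beta-lactamase reporter activity was measured over 0.59 nM to 92 uM compound after 18 h at 37 C. The cells were GripTite HEK293 TR-UAS-bla in charcoal/dextran-stripped serum, with CCF4 ratio read-out and IC50 from Hill fits.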

The target of assay [15] is Voltage-gated inwardly rectifying potassium channel KCNH2 (Homo sapiens) (UniProt Q12809). Description: qHTS Assay for Small Molecule Inhibitors of the Human hERG Channel Activity (AID 588834).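 Note: top concentration of the series differs between compounds; % is set by controls: 0 for no effect and ±100 for the full control effect; lower thallium flux fluorescence means stronger hERG block; nearly all actives have a fitted effect of over 50% in size.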 Particulars: U2OS BacMam hERG, FluxOR thallium flux fluorescence; series mostly up to 46.1 µM. In a few lines: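 Thallium-flux (FluxOR) read-out on FDSS: fluorescence read 10 s before and 2 min after stimulation buffer. hERG-BacMam-transduced U2OS cells, compound exposure about 10 min. AC50 by standard Hill equation.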
Sequence of Voltage-gated inwardly rectifying potassium channel KCNH2 (Homo sapiens) (Q12809 whole entry, looked up): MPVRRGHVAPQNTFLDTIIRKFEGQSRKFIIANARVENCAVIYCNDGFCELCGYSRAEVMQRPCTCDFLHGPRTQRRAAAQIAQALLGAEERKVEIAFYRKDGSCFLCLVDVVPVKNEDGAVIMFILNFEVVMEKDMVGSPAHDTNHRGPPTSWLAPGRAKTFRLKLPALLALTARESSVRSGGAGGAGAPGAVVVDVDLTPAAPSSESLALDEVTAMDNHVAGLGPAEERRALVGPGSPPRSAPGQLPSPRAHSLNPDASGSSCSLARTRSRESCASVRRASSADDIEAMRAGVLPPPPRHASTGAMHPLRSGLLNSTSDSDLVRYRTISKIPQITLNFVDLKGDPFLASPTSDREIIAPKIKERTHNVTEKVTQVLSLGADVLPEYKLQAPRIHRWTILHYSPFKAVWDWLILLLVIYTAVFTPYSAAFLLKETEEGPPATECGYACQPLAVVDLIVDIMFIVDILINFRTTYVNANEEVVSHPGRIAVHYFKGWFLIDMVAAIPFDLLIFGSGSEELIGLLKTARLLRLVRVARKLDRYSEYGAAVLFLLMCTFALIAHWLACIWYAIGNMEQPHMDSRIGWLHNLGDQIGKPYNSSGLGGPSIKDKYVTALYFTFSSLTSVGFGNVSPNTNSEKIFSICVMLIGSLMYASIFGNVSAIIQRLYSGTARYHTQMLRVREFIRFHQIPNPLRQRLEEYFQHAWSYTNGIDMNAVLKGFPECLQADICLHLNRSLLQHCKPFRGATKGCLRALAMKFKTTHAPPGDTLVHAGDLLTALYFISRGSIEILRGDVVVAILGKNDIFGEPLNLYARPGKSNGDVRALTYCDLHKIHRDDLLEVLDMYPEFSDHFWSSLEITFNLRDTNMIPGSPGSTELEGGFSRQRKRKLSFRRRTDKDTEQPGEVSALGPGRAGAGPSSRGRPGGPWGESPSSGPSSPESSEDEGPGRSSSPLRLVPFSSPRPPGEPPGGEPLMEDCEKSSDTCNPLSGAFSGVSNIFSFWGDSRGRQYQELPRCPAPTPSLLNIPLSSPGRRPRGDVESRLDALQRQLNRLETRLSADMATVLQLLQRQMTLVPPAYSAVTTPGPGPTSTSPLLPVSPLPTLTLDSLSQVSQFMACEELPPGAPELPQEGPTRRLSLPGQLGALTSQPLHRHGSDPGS

The target of assay [16] is Luciferin 4-monooxygenase (Photinus pyralis) (UniProt P08659). The assay can be described thus: Biochemical firefly luciferase enzyme assay for NPC (AID 624030).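 Note: purified P. pyralis luciferase at 10 nM with luciferin and ATP substrate; 0% = DMSO and -100% = full luciferase inhibition by PTC124 control; nearly all actives have a fitted effect of over 70% in size.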 The settings on record: purified P. pyralis luciferase, luminescence, 5 min; series mostly up to 58.6 µM. Summed up:
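Direct inhibition of firefly luciferase enzyme (10 nM final, 50 mM Tris Acetate) assessed by luminescence within 5 minutes. Percent activity scaled between DMSO and PTC124 positive control, with concentration-effect curves classified by fit quality and response.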

A short description of assay [17]: S16 Schwann cell viability assay (CellTiter-Glo assay) (AID 624031).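 Note: native untransfected S16 rat Schwann cells; plate controls were DMSO-treated cells for no effect and cell-free wells for full effect; nearly all actives have a fitted effect of over 70% in size.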 The settings on record: S16 rat Schwann cells viability, 24 h; series mostly up to 57.5 µM. In a few lines:
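Counter-screen for cytotoxicity: parental S16 rat Schwann cells lacking the PMP22 reporters, treated 24 h with compound, viability from cellular ATP by CellTiter-Glo luminescence, normalized to DMSO (0%) and no-cell wells.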
In general terms: Cellular ATP, detected with luciferase, serves as a proxy for viable cell number.

The target of assay [18] is Estrogen receptor (Homo sapiens) (UniProt P03372). Description: qHTS assay for small molecule agonists of estrogen receptor alpha signaling (AID 588514; calls by dose curve;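 note: 0% = vehicle only and 100% = reference agonist; nearly all actives have a fitted effect of over 70% in size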). The settings on record: ER-alpha-UAS-bla HEK293, beta-lactamase ratio, 18 h, percent of full estradiol response, vehicle zero; series mostly up to 76.8 µM. In a few lines: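 Read-out: CCF4 fluorescence from a beta-lactamase reporter in ER-alpha-UAS-bla HEK 293 cells after 18 hrs of compound exposure at 37 C. Normalized to 20 nM 17-beta-estradiol (100%) and DMSO (0%).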
Sequence of Estrogen receptor (Homo sapiens) (P03372 whole entry, looked up): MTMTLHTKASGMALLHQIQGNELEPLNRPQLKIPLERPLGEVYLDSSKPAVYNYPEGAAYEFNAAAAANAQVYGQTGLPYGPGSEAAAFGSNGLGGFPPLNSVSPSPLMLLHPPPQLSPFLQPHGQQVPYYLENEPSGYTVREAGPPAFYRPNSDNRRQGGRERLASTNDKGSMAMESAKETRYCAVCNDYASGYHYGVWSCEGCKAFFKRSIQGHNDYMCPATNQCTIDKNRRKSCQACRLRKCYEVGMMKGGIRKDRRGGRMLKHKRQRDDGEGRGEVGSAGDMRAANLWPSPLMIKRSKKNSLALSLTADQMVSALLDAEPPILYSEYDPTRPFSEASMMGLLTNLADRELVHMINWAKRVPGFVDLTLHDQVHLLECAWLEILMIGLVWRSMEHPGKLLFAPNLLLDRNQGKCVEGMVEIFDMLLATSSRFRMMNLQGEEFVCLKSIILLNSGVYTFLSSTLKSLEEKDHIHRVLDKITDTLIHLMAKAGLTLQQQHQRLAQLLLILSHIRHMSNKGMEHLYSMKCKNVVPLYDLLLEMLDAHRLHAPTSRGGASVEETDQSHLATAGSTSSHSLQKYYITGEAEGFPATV

Assay [19] addresses Glucocorticoid receptor (Homo sapiens) (UniProt P04150). Description: qHTS assay for small molecule agonists of glucocorticoid receptor signaling (AID 588532; active = well fitted curve in the direction sought with a large enough effect in the signal ratio, with a control signal flat; the % refers to the signal ratio;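 note: 100% = dexamethasone at 0.1 µM and 0% = DMSO only wells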). Particulars: HeLa MMTV-bla, beta-lactamase ratio, agonist, 18 h; stronger effect = higher value; percent of dexamethasone control, DMSO zero. In a few lines:
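Using MMTV-bla HeLa cells in medium with 1% stripped FBS and 25 mM HEPES, compounds were titrated and incubated overnight-length (18 h). Beta-lactamase cleavage of CCF4 was quantified by dual-emission fluorescence.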

SMILES strings stand for the structures. Results filed as inconclusive are left out. Active and inactive are the calls of the source. Unless noted, calls come from the whole dose curve; as a rule, active = well fitted curve in the direction sought with a large enough effect; inconclusive = small, poorly fitted or top-dose-only effect, or another doubt; inactive = no such curve, though single readings can be large; an effect the other way counts as inactive or inconclusive.

Sequence of Androgen receptor (Homo sapiens) (P10275 whole entry, looked up): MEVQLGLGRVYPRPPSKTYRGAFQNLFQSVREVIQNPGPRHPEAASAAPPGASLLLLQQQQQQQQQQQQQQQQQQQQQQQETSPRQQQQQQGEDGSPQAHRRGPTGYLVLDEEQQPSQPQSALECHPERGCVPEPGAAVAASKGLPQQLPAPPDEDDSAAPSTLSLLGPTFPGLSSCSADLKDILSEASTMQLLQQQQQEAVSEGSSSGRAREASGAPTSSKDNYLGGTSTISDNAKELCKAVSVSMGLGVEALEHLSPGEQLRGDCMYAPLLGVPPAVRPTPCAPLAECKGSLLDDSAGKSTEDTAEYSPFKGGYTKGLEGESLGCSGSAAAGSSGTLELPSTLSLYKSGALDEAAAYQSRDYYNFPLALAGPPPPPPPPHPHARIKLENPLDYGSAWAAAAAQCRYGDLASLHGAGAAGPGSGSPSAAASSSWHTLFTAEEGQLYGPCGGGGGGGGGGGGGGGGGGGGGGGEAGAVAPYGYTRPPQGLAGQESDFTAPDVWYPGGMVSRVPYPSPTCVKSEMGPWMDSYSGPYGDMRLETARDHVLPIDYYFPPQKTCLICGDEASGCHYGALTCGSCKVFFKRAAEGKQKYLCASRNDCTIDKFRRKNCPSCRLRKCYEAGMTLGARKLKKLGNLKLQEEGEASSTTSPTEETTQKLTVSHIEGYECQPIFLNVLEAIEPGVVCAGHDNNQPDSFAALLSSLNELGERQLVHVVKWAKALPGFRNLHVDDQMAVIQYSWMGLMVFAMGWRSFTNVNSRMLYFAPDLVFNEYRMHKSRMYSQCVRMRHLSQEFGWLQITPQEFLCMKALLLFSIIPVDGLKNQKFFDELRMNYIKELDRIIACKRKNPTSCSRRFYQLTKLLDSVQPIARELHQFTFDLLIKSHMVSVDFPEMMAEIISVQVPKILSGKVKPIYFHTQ
Sequence of Retinoic acid receptor RXR-alpha (Homo sapiens) (P19793 whole entry, looked up): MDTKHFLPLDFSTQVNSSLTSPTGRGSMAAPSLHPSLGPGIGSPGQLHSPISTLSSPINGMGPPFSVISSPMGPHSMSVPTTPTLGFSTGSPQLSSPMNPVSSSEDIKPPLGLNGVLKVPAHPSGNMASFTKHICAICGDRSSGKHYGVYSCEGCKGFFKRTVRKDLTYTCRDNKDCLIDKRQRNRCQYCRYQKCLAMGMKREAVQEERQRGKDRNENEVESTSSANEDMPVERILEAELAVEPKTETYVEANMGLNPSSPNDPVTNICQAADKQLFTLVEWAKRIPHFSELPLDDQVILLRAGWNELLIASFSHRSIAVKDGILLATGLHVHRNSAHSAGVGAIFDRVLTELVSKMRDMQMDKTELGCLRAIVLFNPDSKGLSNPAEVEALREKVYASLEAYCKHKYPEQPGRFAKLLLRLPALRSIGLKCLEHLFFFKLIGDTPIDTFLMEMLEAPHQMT
Sequence of Luciferin 4-monooxygenase (Photinus pyralis) (P08659 whole entry, looked up): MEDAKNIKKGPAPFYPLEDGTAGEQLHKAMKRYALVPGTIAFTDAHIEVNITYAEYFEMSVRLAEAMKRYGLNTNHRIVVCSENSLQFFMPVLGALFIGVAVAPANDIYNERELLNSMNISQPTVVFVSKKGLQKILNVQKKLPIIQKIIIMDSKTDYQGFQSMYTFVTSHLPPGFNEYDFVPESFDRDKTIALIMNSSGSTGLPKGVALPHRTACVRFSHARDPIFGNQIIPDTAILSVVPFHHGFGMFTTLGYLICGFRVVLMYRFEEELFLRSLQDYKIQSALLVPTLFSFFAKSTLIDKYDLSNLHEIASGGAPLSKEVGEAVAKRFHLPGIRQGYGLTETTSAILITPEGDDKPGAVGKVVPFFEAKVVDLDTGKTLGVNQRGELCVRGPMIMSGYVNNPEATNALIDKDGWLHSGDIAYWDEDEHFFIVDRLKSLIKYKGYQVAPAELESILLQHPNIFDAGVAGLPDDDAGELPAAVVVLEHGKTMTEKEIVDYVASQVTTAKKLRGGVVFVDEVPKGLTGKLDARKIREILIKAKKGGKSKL

As for `CC(C)=CCC/C(C)=C/CO`, the activation in [1] was 8.43% (inactive). Further, the result in assay [2], in assay [3], in assay [4], in assay [6], in assay [7] and in assay [8] was inactive. Further, the compound was called inactive in assay [10], in assay [11] and in [17]. The max response in assay [5] was -8.02%; in assay [9] it was -9.95%; in [12], -9.74%; in assay [13], -1.85% (inactive). For the same compound, the activity change % (negative = inhibition) in assay [14] is 13.2% (inactive). In addition, the Potency result in assay [15] and in assay [16] was “inactive” in each case.

For the compound `CC(=O)Nc1cccc(O)c1`, the result in assay [18], in assay [7], in [10], in assay [11] and in [17] was inactive. In addition, the figures for the max response in [9], in assay [12] and in assay [13] were 11%, -5.06% and 5.72% (inactive), respectively. In addition, the activity change % (negative = inhibition) in assay [14] was 8.82% (inactive). The Potency result in [15] and in assay [16] was “inactive” each time.

For `Cc1c(C(=O)NCCO)[n+](=O)c2ccccc2n1[O-]`, the outcome in [2], in assay [4], in assay [6], in [7], in [8] and in [10] was inactive. In addition, the outcome in [11] and in assay [17] was inactive. In assay [19], the activation is 0.345% (inactive). Also, the max response was -20% in assay [5], -9.58% in assay [9], -9.28% in assay [12] and -2.52% (inactive) in assay [13]. Further, in assay [14], the activity change % (negative = inhibition) is -3.26% (inactive). Further, the Potency result in assay [15] and in assay [16] was “inactive” throughout.

For `O=C1C(c2[nH]c3ccccc3c2O)=Nc2ccccc21`, the outcome in [3], in [4], in [6], in assay [10], in [11] and in [17] was inactive. For the same compound, the activation in assay [19] is 5.37% (inactive). The max response in assay [5] was 32.9%; in assay [9] it was 16.9%; in [12], 0.17%; in [13], 9.96% (inactive). Further, the activity change % (negative = inhibition) in assay [14] was 0.455% (inactive). Besides, the Potency result in assay [15] was “inactive”.

Consider `FC(F)(F)C(Cl)Br` (centres undefined), for which the result in assay [18], in assay [4], in assay [6], in assay [7], in assay [10] and in [11] was inactive. Besides, in [17], the call was inactive. In addition, the activation in [19] was -1.46% (inactive). The max response is -35.1% in [5], -10.5% in [9], -1.63% in [12] and -3.82% (inactive) in assay [13]. In addition, the activity change % (negative = inhibition) in [14] is 8.04% (inactive). In addition, the Potency entry in assay [15] and in [16] was “inactive” throughout.

For `O=C(OOC(=O)c1ccccc1)c1ccccc1`, the outcome in assay [18], in [4], in assay [7], in assay [10], in assay [11] and in [17] was inactive. In addition, the activation in [19] is 6.15% (inactive). Also, the max response was -15.8% in [9], -16.7% in assay [12] and 10.6% (inactive) in [13]. In addition, the Potency result in assay [15] and in assay [16] was “inactive” each time.
